# TPT1 inh – C. albicans TPT1 enzyme inhibition; recombinant caTPT1, FP RNA substrate dephosphorylation; inhibition, % at 5 µM; 300,000 tested, 0.81% active;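 active means inhibition above the mean of all tested compounds plus 3 SD, set per screening campaign, cut at about 24% in these data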;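 further: plate controls were DMSO alone for no effect and ferristatin control at 100 nM for full effect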
# IDE inh – inhibits human insulin-degrading enzyme in HEK cells. P14735. FAbetaB cleavage, fluorescence polarization. inhibition, % at 5.59 µM. 320,000 tested, 0.41% active. AID 434962;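 active means percent inhibition above the average of all tested compounds plus 3 SD, set per screening campaign, cut at about 16% in these data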;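 further: IDE supplied by intact live HEK cells; FP after avidin binding of uncleaved biotin substrate so inhibition keeps polarization high; 0% = DMSO wells and 100% = 60 µM reference IDE inhibitor Ii1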
# IDE cell activ – IDE (human) activation, cell-based; P14735; HEK cells, FAbeta-B cleavage, fluorescence polarization; 0% vehicle, 100% cell-free pure enzyme wells; activation, % at 5.96 µM; 340,000 tested, 0.073% active; AID 493087;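 active means activation above the mean of all tested compounds plus 3 SD, set per screening campaign, cut at about 17% in these data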
# CRFBP-R2 block – CRF-BP/CRF-R2 complex antagonism; HEK293 CRF-R2/CRF-BP, CRF-induced calcium fluorescence; 350,000 tested, 0.59% active; AID 588475; inhibition, % at 11.8 µM;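 active means inhibition of the ligand-induced calcium signal above about 50% at the single tested concentration, limit read from the data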
# CRFBP-R2 agonist – agonists of human CRF-binding protein/CRF-R2 receptor complex | 350,000 tested, 0.46% active | HEK293 CRF-R2/CRF-BP, calcium dye fluorescence (FLIPR); percent of saturating CRF peptide response | AID 588473 | activation, % at 13.2 µM;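 active means activation of at least 50%, plus an integration ratio under a set limit after plate pattern correction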;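 further: plate controls were neutral control wells without compound for no effect and CRF at EC100 for full effect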
# Myeloid diff MLP – myeloid differentiation induction | AID 624256 | 360,000 tested, 1% active | calls only at 10 µM | ER-HoxA9 myeloid progenitors, lysozyme-GFP differentiation, flow cytometry;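 active means normalized GFP-positive differentiation at or above the plate's own cutoff, the solvent-only control mean plus 3 SD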;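 further: cells exposed to compound for four days before flow analysis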
# * = called active by the depositor; i = inactive; nt = no result given; + = active, no number. Most compounds without a hit are left out; they make up all but 2.6% or so of the library.
SMILES,TPT1 inh,IDE inh,IDE cell activ,CRFBP-R2 block,CRFBP-R2 agonist,Myeloid diff MLP
Cc1c(NC(=S)N/N=C/c2ccc(N(C)C)cc2)c(=O)n(-c2ccccc2)n1C,-1,-2,1,-10,0,i
O=C(Nc1ccc(-c2nc3ccccc3[nH]2)cc1)c1cccc(N2C(=O)CCC2=O)c1,0,5,-12,6,-1,i
COc1ccc(/C=C/C(=O)c2ccc(O)cc2)cc1CN1CCOCC1,3,-1,-4,10,-2,+
O=[N+]([O-])c1ccc(NN=C(Oc2ccccc2)c2ccc([N+](=O)[O-])cc2)cc1,nt,nt,nt,-59,29,+
CC(C)(C)C(=O)CNS(=O)(=O)c1ccc(S(=O)(=O)NC2CCCC2)cc1,-4,-2,-2,-14,6,i
CCn1nc(C)cc1C(=O)N1CCCC(N2CCN(Cc3ccc4c(c3)OCO4)CC2)C1 (centres undefined),-6,-3,3,-11,1,i
COc1cc(CNc2ccc(N3CCCC3)cc2)ccc1OCc1ccccc1F,7,-2,-2,-12,1,+
COc1ccc(NC(=O)CCNS(=O)(=O)c2cccc3nsnc23)c(OC)c1,-4,-4,1,-2,0,i
CN(C)CCCNC(=O)c1ccccc1Oc1ccccc1,-3,2,4,59*,2,i
COc1ccc2c(-c3ccccc3)cc(SCC(=O)NC(N)=O)nc2c1,-2,5,26*,12,0,i
COc1ccc(CNc2nc3ccccc3n2CCN2CCOCC2)cc1,-2,-2,18*,7,-1,i
COCCCNC(=O)CCn1c(=O)c2ccccc2n(CC(=O)Nc2c(C)cccc2C)c1=O,-1,0,1,0,1,i
CCOc1ccccc1N(CC(=O)N1CCOCC1)S(=O)(=O)c1ccccc1,-2,1,0,-127,291*,i
COCc1cc(=O)[nH]c2c1c(-c1ccccc1)nn2C,1,3,-5,-1,-6,i
COc1ccc(/C=C/C(=O)NCCSCc2ccco2)cc1OC,-2,0,2,66*,0,i
O=S(=O)(c1cccs1)N1CCN(c2ccc(O)cc2)CC1,-2,0,6,6,-1,+
Cc1ccc(N(C)S(=O)(=O)c2ccc3c(c2)CC(C)N3C(=O)C2CC2)cc1 (centres undefined),-2,0,2,18,2,+
Clc1ccc2nc3c4ccccc4cnn3c2c1,0,10,-3,-7,-1,i
Cc1ccc(NC(=O)CN(C)C(=O)/C=C/c2cccs2)cc1,2,0,-2,2,-1,i
CCCNC(=O)C1(C)CCCN(Cc2ccc(-c3ccccc3)cc2)C1 (centres undefined),nt,nt,nt,nt,nt,i
O=C(NC(=S)NCCc1ccccn1)c1ccccc1,-5,1,10,19,1,i
O=C(CSc1nc(-c2ccco2)cc(C(F)(F)F)n1)NCCCN1CCOCC1,-3,-3,6,51*,-1,i
CC(=O)Nc1ccc(NS(=O)(=O)c2ccc3[nH]c(=O)[nH]c3c2)cc1,2,-3,9,22,-1,+
Cc1ccc(N(CC(=O)NCc2ccc(F)cc2)S(=O)(=O)c2c(C)nn(C)c2C)cc1,-2,10,1,0,-1,i
CCN(CC)C(=O)Cn1c(=O)c2ccccc2n2c(=S)sc(-c3cccc(C)c3)c12,4,5,3,-123,55*,+
COc1ccc(N)cc1-n1c(C)ccc1C,0,1,9,-24,0,+
CC1(c2ccc(OC(F)F)cc2)NC(=O)N(/N=C/c2c(O)ccc3ccccc23)C1=O (centres undefined),0,5,-1,-122,87*,i
CCOCC(=O)Nc1ccc2c(c1)OCCO2,-1,-5,-1,27,3,i
COc1ccc(NC(=O)c2cccc(Oc3ccc([N+](=O)[O-])cc3Cl)c2)cc1,0,1,-1,1,1,i
C=CCn1c(SCc2ccc(F)cc2)nc2c1c(=O)[nH]c(=O)n2C,-1,2,5,62*,-3,i
